High-throughput results from PubChem BioAssay.
DUSP1 inh: human dual specificity phosphatase 1 inhibition. inhibition, %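 (compounds tested at a single concentration somewhere between 10 and 100 µM)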. P28562. recombinant MKP-1, OMFP hydrolysis fluorescence. AID 374. 65,000 compounds, 0.15% hits;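 active = inhibition above about 50%, limit read from the data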
Target sequence (P28562 whole entry, looked up): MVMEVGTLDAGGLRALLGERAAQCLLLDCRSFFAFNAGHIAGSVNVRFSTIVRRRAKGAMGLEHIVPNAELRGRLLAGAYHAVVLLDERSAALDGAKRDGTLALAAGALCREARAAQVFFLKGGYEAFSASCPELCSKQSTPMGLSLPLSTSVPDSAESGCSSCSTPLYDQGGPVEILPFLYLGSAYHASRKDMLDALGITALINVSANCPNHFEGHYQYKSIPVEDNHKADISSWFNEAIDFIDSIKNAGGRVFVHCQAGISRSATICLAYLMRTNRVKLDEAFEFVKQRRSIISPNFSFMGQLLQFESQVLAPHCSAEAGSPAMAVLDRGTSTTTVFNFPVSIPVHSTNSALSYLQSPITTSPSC
PLAP activator: human PLAP activation; P05187; purified PLAP enzyme, luminescent substrate read-out; hits give high values; activation fold at 20 µM; 96,000 compounds, 1.2% hits; AID 696; in the data active = activation fold above about 2
HePTP inhibitor: inhibitors of human HePTP phosphatase; P35236; recombinant HePTP phosphatase activity, OD absorbance; inhibition, % at 20 µM; 110,000 compounds, 0.64% hits; in the data active = inhibition above about 50%
TNAP act DEA: activators of human TNAP at intermediate phosphate acceptor. P05186. 64,000 tested, under 10 active. AID 813. activation factor at 20 µM. purified TNAP, CDP-star luminescence, 100 mM DEA, 30 min; hits give high values; scale: 0 levamisole-inhibited, 1 vehicle-only enzyme;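 active = activation factor of at least 2 at 20 µM, relative to controls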
Hsp90 block: displaces geldanamycin probe from tumor Hsp90; NCI-N417 lysate Hsp90, Cy3B-geldanamycin FP displacement; P07900; inhibition, % at 30 µM; 64,000 compounds, 0.35% hits;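 active = inhibition above 50%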
Cdc25B inh: human M-phase inducer phosphatase 2 inhibition; P30305; recombinant Cdc25B, OMFP fluorescence Ex485/Em525; inhibition, %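 (compounds tested at 10 µM final in the well)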; 65,000 compounds, 0.1% hits; AID 368; in the data active = inhibition above about 50%
Hits are given with their value; n = inactive; x = no result shown. This is a sample that favours compounds with a hit; in the whole collection about 1.5% have one here.

SMILES | DUSP1 inh | PLAP activator | HePTP inhibitor | TNAP act DEA | Hsp90 block | Cdc25B inh
CCN1CCN(C(=O)CN(C)S(=O)(=O)c2ccc(OC)c(C)c2)CC1 | x | n | x | x | x | x
Cc1ccc(N2C(=O)c3n[nH]c(C)c3C2c2ccco2)cc1 (centres undefined) | n | n | x | x | n | n
COc1ccc(-c2cc(NCc3ccccn3)n3ncnc3n2)cc1 | n | x | n | 2 | x | n
CCc1ccc(N2C(=O)/C(=C/c3ccc(I)o3)C(=O)NC2=S)cc1 | x | x | 105 | x | x | x
Oc1ccccc1-c1cc(-c2ccccc2)nc(N2CCCC2)n1 | x | x | n | x | x | x
CCOC(=O)c1cnc(Nc2nc3ccccc3o2)nc1CN1CCN(c2ccccc2)CC1 | n | x | n | n | n | n
Cc1ccc(C(C)C)c(OCC(=O)Nc2ccc(-c3nc4ncccc4o3)cc2)c1 | x | x | n | x | x | x
COc1ccccc1C(=O)N[C@H](C)c1ccccc1 | x | x | n | x | x | x
O=C(N/C(=C/c1cccc(Br)c1)C(=O)N1CCCCCC1)c1ccccc1 | x | x | n | x | x | x
Cc1cc(C)n(C(=O)c2ccc(Cl)c([N+](=O)[O-])c2)n1 | x | x | n | x | x | x
CN(C)/C=C/C=C/C(=O)c1ccc(/C=C/C=C/N(C)C)o1 | x | x | 103.2 | x | x | x
COc1ccc(-n2nc3c(c2NC(=O)c2ccc(Br)cc2)CS(=O)C3)cc1 (centres undefined) | n | n | n | n | 55 | n
O=C(O)c1cccc2c1NC(c1cccc3ccccc13)C1CC=CC21 (centres undefined) | x | x | 102.2 | x | x | x
O=C(Cn1nnc(-c2ccccc2)n1)OCc1csc(-c2ccccc2)n1 | n | n | n | n | n | n
COc1ccccc1-n1c(CCN2C(=O)c3ccccc3C2=O)nc2ccccc2c1=O | x | x | n | x | x | x
COc1ccccc1C1C(C#N)=C(N)Oc2cc(C)n(CCCn3ccnc3)c(=O)c21 (centres undefined) | n | 2 | n | n | n | n
O=C(Nc1nnc(COc2ccc(Cl)cc2)s1)c1ccccc1F | x | x | n | x | x | x
O=C(CCCN1C(=O)/C(=C/c2ccc(F)cc2)SC1=S)Nc1ccc(C(=O)O)cc1 | x | x | 102.4 | x | x | x
COCCCNS(=O)(=O)c1ccc(OC)cc1 | x | x | 97.6 | x | x | x
Cc1ccc2[nH]c3nc(N/N=C/c4c(O)ccc5ccccc45)nnc3c2c1 | x | x | n | x | x | x
O=C(O)c1cccc2c1NC(c1ccc(Cl)cc1)C1CC=CC21 (centres undefined) | x | x | 104.3 | x | x | x
CC(Cc1ccc(O)c(O)c1)C(C)Cc1ccc(O)c(O)c1 (centres undefined) | n | x | n | n | 103 | n
O=C(Nc1nnc(C2CC2)o1)c1ccc(S(=O)(=O)N2CCCc3ccccc32)cc1 | n | 2.5 | n | n | n | n
CCCc1c(C)nc2ccc(Br)cc2c1SCC(=O)O | x | x | n | x | x | x
COc1ccc(S(=O)(=O)N2CCN(C(=O)c3cccc(OC)c3)CC2)cc1 | x | x | n | x | x | x
SMILES | DUSP1 inh | PLAP activator | HePTP inhibitor | TNAP act DEA | Hsp90 block | Cdc25B inh
CCOc1cc(/C=N/NC(=O)CSc2nc3ccccc3n2Cc2ccccc2)ccc1O | x | x | n | x | x | x
CCC(C)[C@H](N)c1nnc(SCC(=O)Nc2cccc(Cl)c2)o1 (some centres undefined) | n | 2.5 | n | n | n | n
O=C(O)C1CC(O)CN1C(=O)Oc1ccccc1 (centres undefined) | x | x | 105 | x | x | x
CCOc1cc(C(c2c(C)[nH][nH]c2=O)c2c(C)[nH][nH]c2=O)ccc1OCc1ccc([N+](=O)[O-])cc1 | x | 2.7 | x | x | x | x
O=C1CC(c2ccccc2)n2nc(NS(=O)(=O)c3ccccc3)nc2N1 (centres undefined) | n | 2 | n | n | n | n
CCn1c(SCC(=O)N/N=C/c2cccn2C)nnc1-c1ccc(OC)cc1 | x | x | n | x | x | x
COC(=O)c1cc(NC(=O)Cc2ccccc2)cc(C(=O)OC)c1 | x | x | n | x | x | x
O=C(Nc1ccccc1-c1ccccc1)c1ccc(F)cc1 | x | x | n | x | x | x
Cc1cc(NC(=O)c2cc(-c3ccc(C)o3)nc3ccccc23)no1 | x | x | n | x | x | x
c1ccc(CNc2ncnc3nc[nH]c23)cc1 | x | 2 | x | x | x | x
O=C(NC(=S)Nc1ccc2oc(-c3ccccc3)nc2c1)c1ccccc1 | x | x | 102.9 | x | x | x
COc1cccc(C(=O)Oc2c(CN3CCOCC3)cc(Cl)c3cccnc23)c1 | x | 2.6 | x | x | x | x
CC12CC(NC(=O)N1c1ccc(C(=O)N3CCN(c4ccc(F)cc4)CC3)cc1)c1ccccc1O2 (centres undefined) | 53.2 | n | n | n | n | n
COc1ccc(Cc2nc(-c3ccc(Cl)cc3)no2)cc1 | n | 2 | n | n | n | n
c1ccc(CNc2c3c(nc4ncnn24)CCCC3)nc1 | n | 2.5 | n | n | n | n
c1ccc2[nH]c(CSc3nnc(-c4ccncc4)o3)nc2c1 | n | 2.2 | n | n | n | n
O=c1c2c([nH]n1-c1ccccc1)CCC2 | x | x | n | x | x | x
COc1ccccc1NC(=O)CCN1CCN(Cc2ccccc2)CC1 | x | 2 | x | x | x | x
Cc1cc(C)n2nc(SCc3nnc(SCc4ccccc4C)s3)nc2n1 | x | n | x | x | x | x
O=C(O)c1ccc2c(c1)C1C=CCC1C(c1ccc([N+](=O)[O-])cc1)N2 (centres undefined) | x | x | 102.2 | x | x | x
COc1ccc(C2/C(=C(/O)c3ccc(Br)cc3)C(=O)C(=O)N2CCc2ccccc2)cc1OC (centres undefined) | x | x | n | x | x | x
Cc1cc(C)nc(NC2=NCC(=O)N2c2ccc3c(c2)OCCO3)n1 | n | 2 | n | n | n | n
Cc1nc2cc(NC(=O)Nc3nccs3)ccc2n1C | n | 2 | n | n | n | n
COC(=O)c1ccc(CSc2nc3ccc(C)cc3[nH]2)o1 | x | 2.2 | x | x | x | x
CCOc1ccc(N2C(=O)NC(=O)/C(=C\c3ccc(I)o3)C2=O)cc1 | x | x | n | x | x | x
